# Source: PubChem
# Only some compounds are listed: those with a hit (about 9.3% of all), similar ones and a draw of the others.
# SMN2 splice up: increases expression of the SMN2 splice variant; HEK293 SMN2-luciferase splicing reporter, luminescence, 30-36 h; Potency, µM (top dose mostly 46.1 µM), for the others: top-dose activity change, positive = activation, hits mostly activators; 210,000 compounds, 2.8% hits; also: % of control where 0% means no effect; nearly all actives have a fitted effect of over 55% in size
#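 HEK293 cells carry an SMN2 […]–luciferase reporter in which exon 7 inclusion puts luciferase in frame. Cells were plated 10-12 h before compound addition, then incubated 30-36 h at 37C. ONE-Glo luminescence was read; sodium butyrate at 4.5 mM final served as control.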
# FLuc modulator: firefly luciferase modulation, counter-screen for miR-21 project; AID 588342; 360,000 compounds, 6.9% hits; purified FLuc, Km substrates, luminescence inhibition; Potency, µM (doses to about 57.5 µM), for the others: at the top dose activity change, negative = inhibition, usual class: inhibitors;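 also: plate controls were vehicle for no effect and reference inhibitor for full effect; nearly all actives have a fitted effect of over 55% in size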
#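 Purified P. pyralis luciferase, 10 nM final, with Km-level 10 uM D-luciferin and 10 uM ATP in 50 mM Tris acetate pH 7.5, 10 mM Mg acetate, 0.01% Tween-20, 0.05% BSA; 6-point qHTS titration about 60 µM downward; luminescence read.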
# NPC1 prom act: activates the NPC1 promoter; Huh7 NPC1 promoter luciferase reporter, 24 h; Potency, µM (titrated, usually from 9.22 µM), for the others: top-dose activation, most hits filed as activators; 320,000 compounds, 2.4% hits; AID 485313; also: % of control where 0% means no effect; nearly all actives have a fitted effect of over 60% in size
#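 Compounds in DMSO were transferred onto Huh7 NPC1-luciferase reporter cells pre-incubated 2 h; after 24 h at 37 °C, Amplite reagent was dispensed and luminescence recorded 10 min later.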
# Rab9 prom act: Rab9 promoter activation. Huh7 Rab9 promoter-luciferase reporter, luminescence, 24 h. AID 485297. Potency, µM (titrated, usually from 9.22 µM), for the others: top-dose activation, negative = inhibition, actives largely listed as activators. 320,000 compounds, 2.8% hits; also: % of control where 0% means no effect; nearly all actives have a fitted effect of over 60% in size
#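 Stable Rab9-luc Huh7, 1500 cells/well, 2 h settle; cmpd in DMSO, 24 h, 37 °C/5% CO2; luciferase reagent 10 min RT; luminescence.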
# ELG1 genotoxic: genotoxicity induction in ELG1-luciferase HEK293T cells; 330,000 compounds, 1.3% hits; Potency, µM (series often up to 46 µM), without a hit: top-dose activity change, positive = activation, most hits filed as activators; HEK293T ELG1-luciferase reporter, luminescence, 16 h; also: % of control where 0% means no effect; nearly all actives have a fitted effect of over 60% in size
#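 Screening used a luciferase reporter fused to human ELG1 in HEK293T cells. Luminescence was read on a CCD plate imager after 16 hr exposure and 30 min ONE-Glo incubation.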
# ELG1 repair inh: inhibitors of ELG1-dependent DNA repair in HEK293T cells | HEK293T ELG1-luciferase reporter, luminescence, 16 h; DNA damage induced by 5-fluorouridine | Potency, µM (series often up to 46.1 µM), for the others: at the highest dose activity change, negative = inhibition, actives largely listed as inhibitors | 330,000 compounds, 2.3% hits | AID 504467; also: % is scaled to controls: 0 for no effect and ±100 for the full control effect; nearly all actives have a fitted effect of over 55% in size
#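 Overnight (16 hr) co-exposure of 2,000 cells/well to 5-fluorouridine and compound at 37 °C preceded detection. Luciferase was quantified via ONE-Glo luminescence; loss of signal denotes inhibition.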
# ELG1 FLuc counter: luciferase inhibition in cell-free luciferin readout for ELG1 hits. shares compounds with ELG1 repair inh. cell-free firefly luciferase luminescence counter-screen, ViewLux. Potency, µM (highest dose often 46.1 µM), for inactives: at the top dose activity change, negative = inhibition, usual class: inhibitors. 350 compounds, 3% hits; also: % is scaled to controls: 0 for no effect and ±100 for the full control effect
# ELG1 Luc conf: human ELG1 repair inhibition, luciferase-tagged ELG1 confirmation; 670 compounds, 68% hits; HEK293T ELG1-luciferase levels, luminescence; cells co-treated with 5-fluorouridine; AID 624248; Potency, µM (titrated, usually from 46.1 µM), inactives show at the top dose activity change, negative = inhibition, most hits filed as inhibitors; shares compounds with ELG1 repair inh; also: % is scaled to controls: 0 for no effect and ±100 for the full control effect; nearly all actives have a fitted effect of over 55% in size
# Target sequence (Q96QE3 whole entry, looked up): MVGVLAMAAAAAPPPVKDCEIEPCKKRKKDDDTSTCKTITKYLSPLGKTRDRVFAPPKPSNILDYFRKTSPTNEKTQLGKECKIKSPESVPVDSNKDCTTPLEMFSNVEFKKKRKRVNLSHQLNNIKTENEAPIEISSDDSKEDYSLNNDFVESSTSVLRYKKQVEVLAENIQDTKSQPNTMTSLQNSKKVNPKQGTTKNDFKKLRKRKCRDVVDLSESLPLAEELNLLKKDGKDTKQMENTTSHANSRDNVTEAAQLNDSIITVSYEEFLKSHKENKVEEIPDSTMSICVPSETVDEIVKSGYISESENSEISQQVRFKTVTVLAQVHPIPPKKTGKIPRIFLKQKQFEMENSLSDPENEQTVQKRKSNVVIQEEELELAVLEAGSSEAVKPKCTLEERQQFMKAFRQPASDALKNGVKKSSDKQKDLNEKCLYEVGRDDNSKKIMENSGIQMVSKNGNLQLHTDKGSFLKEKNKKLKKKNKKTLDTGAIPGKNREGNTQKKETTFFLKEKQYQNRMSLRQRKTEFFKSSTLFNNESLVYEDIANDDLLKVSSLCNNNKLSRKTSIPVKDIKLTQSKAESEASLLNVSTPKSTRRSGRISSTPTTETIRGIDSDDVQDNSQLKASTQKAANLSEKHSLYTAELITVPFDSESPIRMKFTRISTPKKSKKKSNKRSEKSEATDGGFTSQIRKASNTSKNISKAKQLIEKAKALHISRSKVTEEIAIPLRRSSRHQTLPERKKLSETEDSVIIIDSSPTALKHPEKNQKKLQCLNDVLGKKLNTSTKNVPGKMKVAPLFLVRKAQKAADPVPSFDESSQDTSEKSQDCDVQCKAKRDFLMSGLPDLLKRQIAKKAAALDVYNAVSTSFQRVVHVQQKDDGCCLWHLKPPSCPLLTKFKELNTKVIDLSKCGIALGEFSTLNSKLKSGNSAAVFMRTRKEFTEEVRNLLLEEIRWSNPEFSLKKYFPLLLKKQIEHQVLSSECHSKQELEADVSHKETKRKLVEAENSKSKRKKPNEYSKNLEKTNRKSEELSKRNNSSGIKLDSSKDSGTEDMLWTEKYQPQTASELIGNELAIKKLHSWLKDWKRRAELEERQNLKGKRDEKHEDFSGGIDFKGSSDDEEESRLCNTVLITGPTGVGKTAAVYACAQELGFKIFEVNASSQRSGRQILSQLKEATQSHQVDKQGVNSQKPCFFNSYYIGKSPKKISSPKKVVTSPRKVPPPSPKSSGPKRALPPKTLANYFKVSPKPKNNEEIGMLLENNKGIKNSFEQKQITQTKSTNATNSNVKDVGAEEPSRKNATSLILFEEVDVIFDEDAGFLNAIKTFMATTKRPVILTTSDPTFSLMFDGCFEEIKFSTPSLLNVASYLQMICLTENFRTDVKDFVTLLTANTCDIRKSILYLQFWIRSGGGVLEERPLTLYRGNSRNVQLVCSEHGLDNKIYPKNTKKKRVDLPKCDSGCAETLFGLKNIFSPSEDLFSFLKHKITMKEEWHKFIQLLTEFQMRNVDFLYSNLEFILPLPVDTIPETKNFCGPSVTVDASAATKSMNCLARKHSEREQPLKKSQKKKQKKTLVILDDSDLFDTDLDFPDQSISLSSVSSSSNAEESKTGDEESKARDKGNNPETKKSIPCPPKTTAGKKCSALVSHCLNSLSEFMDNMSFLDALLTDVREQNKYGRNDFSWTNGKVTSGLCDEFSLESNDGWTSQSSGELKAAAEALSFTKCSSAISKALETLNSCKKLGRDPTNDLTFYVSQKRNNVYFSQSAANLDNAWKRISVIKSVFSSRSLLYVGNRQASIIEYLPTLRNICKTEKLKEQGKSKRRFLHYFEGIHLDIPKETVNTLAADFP
# ELG1-Luc MMS: inhibits ELG1-dependent repair under MMS stimulation in HEK293T cells; AID 624249; HEK293T luciferase-tagged ELG1 level, MMS stimulated; 670 compounds, 53% hits; shares compounds with ELG1 repair inh; Potency, µM (titrated, usually from 46.1 µM), inactives show top-dose activity change, negative = inhibition, usual class: inhibitors; also: % is scaled to controls: 0 for no effect and ±100 for the full control effect; nearly all actives have a fitted effect of over 60% in size
# ELG1 5-FU: confirmation of ELG1 repair inhibitors: viability with 5FU | shares compounds with ELG1 repair inh | AID 624250 | Potency, µM (top dose mostly 46.1 µM), for inactives: top-dose activity change, negative = viability loss, hits mostly cytotoxic | 670 tested, under 10 active | cell viability with 5-FU, ELG1-dependent repair;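 also: ELG1-luc HEK293T cells cotreated with 5-fluorouridine at 10 µM final; viability measured 16 h after compound addition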
# ELG1 MMS viab: confirmation of ELG1 repair inhibitors: viability with MMS. Cell viability with MMS, ELG1-dependent DNA repair. 670 compounds, 33% hits. shares compounds with ELG1 repair inh. AID 624251. Potency, µM (doses to about 46.1 µM), for the others: at the highest dose activity change, negative = viability loss, hits mostly cytotoxic;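 also: ELG1-luc HEK293T cells co-treated with 10 µM MMS; viability read 16 h after compound addition; % is scaled to controls: 0 for no effect and ±100 for the full control effect; nearly all actives have a fitted effect of over 60% in size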
# Cell viab unstim: unstimulated viability counter-screen for ELG1 repair hits. Potency, µM (doses to about 45.9 µM), inactives show at the highest dose activity change, negative = loss of viability, usual class: cytotoxic. shares compounds with ELG1 repair inh. cell viability counter-screen, unstimulated, luminescence. AID 624252. 900 compounds, 8% hits;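 also: compound exposure lasted 16 hours before reading; % is scaled to controls: 0 for no effect and ±100 for the full control effect; nearly all actives have a fitted effect of over 55% in size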
# FLuc biochem: inhibits purified firefly luciferase, counter-screen for ELG1 hits; AID 624253; purified firefly luciferase, luminescence counter-screen; shares compounds with ELG1 repair inh; 350 compounds, 10% hits; Potency, µM (series often up to 57.5 µM), for the others: at the top dose activity, negative = inhibition, hits mostly inhibitors; also: % is scaled to controls: 0 for no effect and ±100 for the full control effect
# Starred values were filed as active, the others as inactive; ? = inconclusive; . = no result given; [ ] = dose if it differs, or a comment. Calls follow the shape of the dose curve; as a rule, active = well fitted curve in the direction sought with a large enough effect; inconclusive = small, poorly fitted or top-dose-only effect, or another doubt; inactive = no such curve, though single readings can be large; an effect the other way counts as inactive or inconclusive. Potency is read from the fitted curve at half-maximal effect.
SMILES,SMN2 splice up,FLuc modulator,NPC1 prom act,Rab9 prom act,ELG1 genotoxic,ELG1 repair inh,Cell viab unstim,others
Cn1c(=O)c2sccc2n2c(CCCC(=O)Nc3ccc(F)cc3F)nnc12,2%,1%,2%,7%,-1%,-10%,.,
COc1cc2ncnc(Nc3cccc(Cl)c3)c2cc1OC,-9%,5%,-9%[46.1 µM],-16%[46.1 µM],.,.,18µM*,ELG1 Luc conf=6.3µM*;ELG1-Luc MMS=7.1µM*;ELG1 5-FU=25µM*;ELG1 MMS viab=18µM*
COCCn1c(=O)[nH]c2cc(C(=O)NC(C)C)ccc2c1=O,2%,-3%,-3%,-1%,-2%,-7%,.,
Cn1cccc1C(=O)OCC(=O)c1c[nH]c2ccccc12,.,.,.,.,?,?,-13%,
O=C(c1cc(COc2ccc(F)cc2F)on1)N1CCN(C2CCCC2)C(=O)C1,.,3%,5%,9%,4%,-2%,.,
O=C(Nc1ccc(N2CCN(C(=O)c3ccco3)CC2)cc1)c1ccc([N+](=O)[O-])cc1Cl,.,6%,0%,-2%,-7%,4.6µM*,?,ELG1 Luc conf=6.3µM*;ELG1-Luc MMS=7.1µM*;ELG1 5-FU=?;ELG1 MMS viab=?
O=C(O)CCC(=O)N1CCN(S(=O)(=O)c2cccs2)CC1,.,3%,-2%,4%,7%,-2%,.,
CCOP(=O)(OCC)C(Nc1ccc(OC)cc1)c1ccco1 (stereo unspecified),-15%,-1%,0%,10%,-12%,-22%,.,
CN(C)c1ccc(C(=O)NNC(=O)C23CC4CC(CC(C4)C2)C3)cc1,.,.,.,.,11%,?,.,
C[C@@H]1CC2[C@@H]3CCC4=CC(=O)C=C[C@]4(C)[C@@]3(F)[C@@H](O)C[C@]2(C)[C@@]1(O)C(=O)NCCCCCCOC[C@H]1O[C@@H](n2cnc3cc(Cl)c(Cl)cc32)[C@@H]2OC(C)(C)O[C@@H]21 (stereo partly specified),.,.,.,.,.,.,-22%[92.2 µM],ELG1 FLuc counter=21%[92.2 µM];FLuc biochem=-6%[115 µM]
O=S(=O)(Nc1ccc2c(c1)nc1n2CCN(Cc2ccccc2)C1)c1ccccc1,?,?,28%,20%,12%,-17%,.,
O=C(CSc1ccc2nnc(-c3cccc(F)c3)n2n1)N1CCCc2ccccc21,-9%,-2%,-3%,-8%,-2%,12µM*,-5%,ELG1 FLuc counter=-5%;ELG1 Luc conf=14µM*;ELG1-Luc MMS=?;ELG1 5-FU=10%;ELG1 MMS viab=6%;FLuc biochem=-1%
COc1ccc(-c2ccc(NS(=O)(=O)c3cccc([N+](=O)[O-])c3)cc2)nn1,.,2%,0%,-1%,-3%,12%,.,
Cc1nc2c3cc(F)ccc3n(Cc3ccccc3)c2s1,-5%,-2%,-2%,-6%,18%,?,.,
O=C(O)c1cccc(NC(=O)c2ccc(S(=O)(=O)c3ccccc3)cc2)c1,0%,?,11%,11%,1%,-2%,.,
CNC(=S)N1N=C(c2ccc(OC)cc2)CC1c1ccc(Cl)cc1Cl (stereo unspecified),.,1%,6%,6%,-4%,4.6µM*,3%,ELG1 Luc conf=?;ELG1-Luc MMS=-22%;ELG1 5-FU=?;ELG1 MMS viab=-7%
FC(F)(F)c1cccc(Sc2cc(C(F)(F)F)nc(-c3ccccn3)n2)c1,-19%,-4%,-1%,-2%,-10%,?,.,
CCn1nc(NS(=O)(=O)c2ccccc2)c2cc3ccc(C)cc3nc21,.,?,-4%,-6%,0%,10%,.,
CC(C)CN(C(=O)c1ccc(S(=O)(=O)N2CCOCC2)cc1)C1CCS(=O)(=O)C1 (stereo unspecified),.,4%,-1%,1%,-2%,16%,.,
Cn1c(NC(=O)c2ccc(Cl)cc2Cl)cc(=O)n(C)c1=O,-11%,14%,-4%,-8%,5%,10%,.,
CC(C)C(=O)SCCCCCCC(=O)Nc1nc(-c2ccccc2)cs1,.,.,.,.,.,.,-4%,
COc1ccc(N2CCCn3c2nc2c3c(=O)n(CCc3ccccc3)c(=O)n2C)cc1,-20%,0%,-2%,-8%,-3%,4.1µM*,-20%,ELG1 Luc conf=18µM*;ELG1-Luc MMS=16µM*;ELG1 5-FU=?;ELG1 MMS viab=-6%
Cc1ccc(-c2nnc(NCc3nc4ccccc4[nH]3)c3ccccc23)cc1S(=O)(=O)N1CCOCC1,-67%,1%,-3%,-8%,-6%,4.6µM*,?,ELG1 Luc conf=7.1µM*;ELG1-Luc MMS=16µM*;ELG1 5-FU=9%;ELG1 MMS viab=?
Cc1ccc2c(CC(=O)OC(C)C(=O)Nc3ncc(Cl)cc3Cl)coc2c1 (stereo unspecified),-2%,2%,-6%,-11%,1%,10%,.,
CCOC(=O)C1CCN(C(=O)c2n[nH]c(=O)c3ccccc23)CC1,-2%,6%,2%,-9%,1%,-1%,.,
COc1ccc(CCNc2ncnc3sccc23)cc1OC,-73%,-4%,-41%,-38%,-12%,0.29µM*,?,ELG1 FLuc counter=12%;ELG1 Luc conf=?;ELG1-Luc MMS=0.28µM*;ELG1 5-FU=0%;ELG1 MMS viab=0.4µM*;FLuc biochem=-10%
C[C@H](CO)N1C[C@H](C)[C@@H](CN(C)C(=O)Nc2ccc(C(F)(F)F)cc2)Oc2c(NC(=O)Cc3ccccc3)cccc2C1=O,.,.,.,.,1%,?,8%,ELG1 Luc conf=2.5µM*;ELG1-Luc MMS=-3%;ELG1 5-FU=?;ELG1 MMS viab=23%
Nc1cc(=O)[nH]c(SCc2ccc(Cl)cc2Cl)n1,.,1%,-19%,-26%,9%,4.1µM*,-7%,ELG1 Luc conf=-12%;ELG1-Luc MMS=2.8µM*;ELG1 5-FU=6%;ELG1 MMS viab=4µM*
Nc1ccccc1NC(=O)c1ccc(CNC(=O)OCc2cccnc2)cc1,.,.,.,.,.,.,?,ELG1 FLuc counter=136%;FLuc biochem=-4%
CC(=O)c1cccc(NC(=O)CN2C(=O)CN(C)C(=O)c3ccccc32)c1,.,-4%,.,.,.,.,.,
